Consider 17 molecules from PubChem BioAssay (EPA / NIEHS).

Read-out in assay [1]: Interleukin-6 (IL6), IL6 (gene 3569)
The assay is described as follows: BSK_CASM3C_IL6: BioMAP Diversity Plus: CASM3C Assay for Interleukin-6 (IL6) Biomarker Activity for (AID 2283040). The following applies: primary human coronary artery smooth muscle cells; actives raise or lower the signal.

Read-out in assay [2]: Tissue plasminogen activator (tPA), PLAT (gene 5327)
Description: BSK_BE3C_tPA: BioMAP Diversity Plus: BE3C Assay for Tissue plasminogen activator (tPA) Biomarker Activity (AID 2283041).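 As to outcome: tPA level quantified by ELISA one day after compound addition.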 The following applies: primary human bronchial epithelial cells; actives raise or lower the signal. The essentials: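 Gain- or loss-of-signal in tPA, measured by ELISA, derived by bidirectional fitting against DMSO. Cells: human primary bronchial epithelial; read at 24 h after chemical dosing.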

Read-out in assay [3]: Interleukin-8 (IL8), CXCL8 (gene 3576)
Description: BSK_CASM3C_IL8: BioMAP Diversity Plus: CASM3C Assay for Interleukin-8 (IL8) Biomarker Activity (AID 2283042).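 Also: IL-8 protein level quantified by ELISA.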 The note with it: primary human coronary artery smooth muscle cells; actives raise or lower the signal.

Read-out in assay [4]: Human Leukocyte Antigen - DR isotype (HLADR), HLA-DRA (gene 3122)
Description: BSK_CASM3C_HLADR: BioMAP Diversity Plus: CASM3C Assay for Human Leukocyte Antigen - DR isotype (HLADR) Biomarker Activity (AID 2283043).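 Also: cell-surface HLA-DR protein level quantified by ELISA.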 The note with it: primary human coronary artery smooth muscle cells; actives raise or lower the signal.

Read-out in assay [5]: Macrophage colony-stimulating factor (MCSF), CSF1 (gene 1435)
The assay is described as follows: BSK_CASM3C_MCSF: BioMAP Diversity Plus: CASM3C Assay for Macrophage colony-stimulating factor (MCSF) Biomarker Activity (AID 2283044).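 Also: M-CSF protein amount quantified by ELISA after 24 h exposure.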 The note with it: primary human coronary artery smooth muscle cells; actives raise or lower the signal.

Read-out in assay [6]: Low-density lipoprotein receptor (LDLR), LDLR (gene 3949)
The assay is described as follows: BSK_CASM3C_LDLR: BioMAP Diversity Plus: CASM3C Assay for Low-density lipoprotein receptor (LDLR) Biomarker Activity (AID 2283045).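 Also: LDLR protein level on the cell surface quantified by ELISA.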 The note with it: primary human coronary artery smooth muscle cells; actives raise or lower the signal.

Read-out in assay [7]: Monocyte Chemoattractant Protein-1 (MCP1), CCL2 (gene 6347)
Description: BSK_CASM3C_MCP1: BioMAP Diversity Plus: CASM3C Assay for Monocyte Chemoattractant Protein-1 (MCP1) Biomarker Activity (AID 2283046).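 Also: MCP-1 level quantified by ELISA 24 h after dosing.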 The note with it: primary human coronary artery smooth muscle cells; actives raise or lower the signal.

Assay [8] can be described thus: BSK_CASM3C_Proliferation: Cell Proliferation Assessment in the BioMAP Diversity Plus: CASM3C Assay (AID 2283047).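 Also: sulforhodamine B total protein stain as relative cell number at 560 nm; sub-confluent cells exposed 48 h before staining; fitted both ways against DMSO so gain or loss of cell number.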 The note with it: primary human coronary artery smooth muscle cells.
Read-out in assay [9]: Monokine induced gamma interferon (MIG), CXCL9 (gene 4283)
Description: BSK_CASM3C_MIG: BioMAP Diversity Plus: CASM3C Assay for Monokine induced gamma interferon (MIG) Biomarker Activity (AID 2283048).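 Also: MIG protein level measured by ELISA.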 The note with it: primary human coronary artery smooth muscle cells; actives raise or lower the signal.

Read-out in assay [10]: serum amyloid A (SAA), SAA1 (gene 6288)
Description: BSK_CASM3C_SAA: BioMAP Diversity Plus: CASM3C Assay for serum amyloid A (SAA) Biomarker Activity (AID 2283049).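 Also: SAA protein level quantified by ELISA.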 The following applies: primary human coronary artery smooth muscle cells; actives raise or lower the signal.

Values joined by “and” are separate entries in the source; they are usually repeats but may differ in a detail not shown here. Identical values can stand only once. More than one record can exist for a structure, and the calls need not agree. Active and inactive are the calls of the source. The calls were made as follows: active = hit-call score of the fitted dose curve at least 0.9, where 1 is the maximum; inactive = score below 0.9.

In the case of `NC(=O)C(F)(F)C(F)(F)C(F)(F)C(F)(F)C(F)(F)C(F)(F)C(F)(F)F`, the result in assay [1], in assay [2], in assay [3], in assay [4], in assay [5] and in [6] was inactive. For the same molecule, the outcome in assay [7], in assay [8], in assay [9] and in [10] was inactive.

The AC50 is the midpoint of the concentration-response curve, whichever way the signal moves. Take `OCC(F)(F)C(F)(F)C(F)(F)C(F)(F)C(F)(F)C(F)(F)C(F)(F)C(F)(F)CO`: the result in assay [1], in [2], in assay [3], in [4], in assay [5] and in [6] was inactive. The result in assay [7], in assay [9] and in assay [10] was inactive. Moreover, in assay [8], the AC50 was 49.9 µM (active) and 45.4 µM (active).

For `OCC(O)CC(F)(F)C(F)(F)C(F)(F)C(F)(F)C(F)(F)C(F)(F)C(F)(F)C(F)(F)F` (stereo unspecified), the result in assay [1], in assay [2], in [3], in assay [4], in assay [5] and in [6] was inactive. In addition, the outcome in assay [7], in assay [8], in assay [9] and in assay [10] was inactive.

Regarding `OCCCCC(F)(F)C(F)(F)C(F)(F)C(F)(F)F`, the outcome in assay [1], in assay [2], in [3], in [4], in assay [5] and in assay [6] was inactive. Further, the result in assay [7], in [8], in assay [9] and in assay [10] was inactive.

For `O=C(Cl)C(F)(F)C(F)(F)C(F)(F)C(F)(F)C(F)(F)C(F)(F)F`, the outcome in assay [1], in assay [2], in assay [3], in [4], in [5] and in assay [6] was inactive. Further, the result in assay [7], in assay [8], in assay [9] and in [10] was inactive.

For the molecule `O=C(Cl)C(F)(F)C(F)(F)C(F)(F)C(F)(F)C(F)(F)C(F)(F)C(F)(F)F`, the outcome in assay [1], in assay [2], in [3], in assay [4], in [5] and in assay [6] was inactive. Further, the outcome in assay [7], in [8], in [9] and in assay [10] was inactive.

With `CCN(CC)c1ccc2c(c1)Oc1cc(N(CC)CC)ccc1C21OC(=O)c2ccccc21`, the result in [1], in [2], in [3], in assay [4], in [5] and in [6] was inactive. Moreover, the outcome in [7], in assay [8], in [9] and in [10] was inactive.

With `O=S(=O)(O)CCC(F)(F)C(F)(F)C(F)(F)C(F)(F)C(F)(F)C(F)(F)C(F)(F)C(F)(F)F`, the outcome in [1], in assay [2], in assay [3], in assay [4], in [5] and in assay [6] was inactive. The result in assay [7], in assay [8], in assay [9] and in [10] was inactive.

As for `CCN(CC)c1ccc(C=O)cc1`, the result in [1], in assay [2], in assay [3], in assay [4], in assay [5] and in assay [6] was inactive. Moreover, the outcome in assay [7], in [8], in [9] and in [10] was inactive.

As for `O=C1c2c(O)ccc(Nc3ccc(CCO)cc3)c2C(=O)c2c([N+](=O)[O-])ccc(O)c21`, the outcome in [1], in assay [2], in assay [4], in assay [5], in assay [6] and in assay [7] was inactive. Besides, the result in assay [9] and in assay [10] was inactive. Further, the figures for the AC50 in assay [3] and in [8] were 2.52 µM (active) and 14.5 µM (active), respectively.

Consider `OCC(O)CC(F)(F)C(F)(F)C(F)(F)C(F)(F)F` (stereo unspecified), for which the outcome in assay [1], in assay [2], in assay [3], in assay [4], in [5] and in [6] was inactive. The result in assay [7], in [8], in [9] and in assay [10] was inactive.

For the molecule `NC(=O)C(F)(F)C(F)(F)C(F)(F)F`, the outcome in assay [1], in assay [2], in assay [3], in assay [4], in [5] and in [6] was inactive. Moreover, the result in [7], in assay [8], in assay [9] and in [10] was inactive.

With `O=C(O)C(F)(F)C(F)(F)C(F)(F)OC(F)(C(F)(F)F)C(F)(F)F`, the result in assay [1], in assay [2], in [3], in [4], in assay [5] and in assay [6] was inactive. Besides, the result in [7], in assay [8], in assay [9] and in assay [10] was inactive.

Turning to `NC(O)(C(F)(F)F)C(F)(F)F`, the result in [1], in assay [2], in assay [3], in assay [4], in [5] and in [6] was inactive. The result in assay [7], in assay [8], in assay [9] and in assay [10] was inactive. For the same molecule, the AC50 in [5] is 43.4 µM (active).

For the molecule `CCN=C1C=CC(=C(c2ccc(N(CC)CC)cc2)c2ccc(N(CC)CC)cc2)c2ccccc21`, the result in [1], in assay [3] and in assay [6] was inactive. Besides, the AC50 in assay [2] is 1.54 µM (active) and 976 nM (active); in [4] it was 4.2 µM (active) and 3.11 µM (active); in assay [5], 5.89 µM (active) and 2.3 µM (active); in assay [7] it was 4.84 µM (active) and 4.54 µM (active); in assay [8], 1.09 µM (active) and 1.31 µM (active); in assay [9], 5.1 µM (active) and 5.25 µM (active). Besides, the AC50 in assay [10] was 371 nM (active) and 1.07 µM (active).

As to `OC(O)C(F)(F)C(F)(F)F`, the result in [1], in [2], in assay [3], in [4], in [5] and in assay [6] was inactive. In addition, the result in assay [7], in [8], in [9] and in assay [10] was inactive.

For the molecule `CCN(CC)c1ccc(C=O)c(O)c1`, the outcome in assay [1], in [2], in assay [3], in assay [4], in assay [5] and in assay [6] was inactive. Further, the result in assay [7], in [8], in [9] and in assay [10] was inactive.
